Reference: PubChem BioAssay (Tox21)
Inconclusive results are not listed. Calls of active or inactive are those of the source. Unless noted, calls come from the whole dose curve; as a rule, active = well fitted curve in the direction sought with a large enough effect in the repeat runs; inconclusive = weak or mixed curves; inactive = no such curve, though single readings can be large; an effect the other way counts as inactive or inconclusive.

What was measured:
[1] = qHTS assay to identify small molecule agonists of the vitamin D receptor (VDR) signaling pathway - cell viability counter screen (AID 743224); note: series mostly up to about 63 µM; % is set by controls: 0 for no effect and ±100 for the full control effect; nearly all actives have a fitted effect of over 50% in size
In short: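 VDR-bla cells, 4 h after plating, exposed to compounds for 16 h at 37C; viability then read in the same wells as CellTiter-Glo luminescence after 30 min at room temperature, following the bla FRET read.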

[2] = qHTS assay to identify small molecule agonists of the NFkB signaling pathway (AID 1159509; active = well fitted curve in the direction sought with a large enough effect in the signal ratio in the repeat runs, not every such curve was filed as active; the % refers to the signal ratio; note: series mostly up to about 61 µM; % is set by controls: 0 for no effect and ±100 for the full control effect)
In short: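 ME-180 NFkB-bla, 2,000 cells/well, overnight plating; cpd pinned in DMSO, 5 h 37 C; B/G FRET substrate 1.5 h RT; ex 405, em 460/530 nm.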

[3] = qHTS assay to identify small molecule agonists of the NFkB signaling pathway - cell viability counter screen (AID 1159515; calls by dose curve; note: series mostly up to about 61 µM; % is set by controls: 0 for no effect and ±100 for the full control effect; nearly all actives have a fitted effect of over 55% in size)
In short: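 NFkB-bla ME-180 cells, 2,000/well, plated overnight at 37 C; compound added for 5 hr at 37 C. Viability read in the same wells as the bla reporter, by CellTiter-Glo luminescence after 30 min at room temperature.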

[4] = qHTS assay to identify small molecule agonists of the endoplasmic reticulum stress response signaling pathway (AID 1159516; active = well fitted activation curve with a large enough effect in the signal ratio in the repeat runs, not every such curve was filed as active; the % refers to the signal ratio; note: % is set by controls: 0 for no effect and ±100 for the full control effect)
In short: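 CellSensor ESRE-bla HeLa cells, 1,500 per well, plated overnight, then exposed to compounds for 5 hr at 37 C. Beta-lactamase reporter read with LiveBLAzer B/G FRET substrate after 2 hr at room temperature, 405 nm excitation, 460 and 530 nm emission.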

[5] = qHTS assay to identify small molecule agonists of the endoplasmic reticulum stress response signaling pathway - cell viability counter screen (AID 1159517; calls by dose curve;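 note: HeLa cells carrying an ER stress response element beta-lactamase reporter; series mostly up to about 61 µM; % is set by controls: 0 for no effect and ±100 for the full control effect; nearly all actives have a fitted effect of over 50% in size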)
In short: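 CellTiter-Glo was added to wells already read for beta-lactamase FRET, and luminescence was recorded 30 min later. Cells: ESRE-bla HeLa, 1,500 per well, compound exposure 5 hr at 37 C.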

[6] = target: Nuclear receptor ROR-gamma (Homo sapiens) (UniProt P51449); assay: qHTS assay to identify small molecule antagonists of the retinoid-related orphan receptor gamma (ROR-gamma) signaling pathway (AID 1159521;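 note: CHO cells with doxycycline inducible ROR-gamma driving an RORE luciferase reporter; top concentration of the series differs between compounds; % is set by controls: 0 for no effect and ±100 for the full control effect; nearly all actives have a fitted effect of over 50% in size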)
In short: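 CHO cells expressing RORγ under a TET-on promoter, luciferase under RORE control. Dox 1 uM final, 16 h; compounds added 2 h prior. Luminescence decrease measured.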

[7] = qHTS assay to identify small molecule agonists of the AP-1 signaling pathway - cell viability counter screen (AID 1159525; calls by dose curve; note: nearly all actives have a fitted effect of over 55% in size)
In short: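 ME-180 AP-1-bla, 2500 cells/well, Opti-MEM + 0.5% dialyzed FBS; overnight 37 °C; cpd 15-pt titration, 5 h 37 °C; CellTiter-Glo 30 min RT; luminescence read; normalised to TOAB and DMSO controls.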

[8] = target: Retinoic acid receptor RXR-alpha (Homo sapiens) (UniProt P19793); assay: qHTS assay to identify small molecule agonists of the RXR signaling pathway (AID 1159527; calls by dose curve; note: % is set by controls: 0 for no effect and ±100 for the full control effect; nearly all actives have a fitted effect of over 35% in size)
In short: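 Beta-lactamase reporter assay, agonist format. Engineered HEK 293T line, charcoal-stripped FBS at 2%, overnight (16 hr) exposure, fluorescence at 460 and 530 nm after 405 nm excitation.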

[9] = qHTS assay to identify small molecule agonists of the RXR signaling pathway - cell viability counter screen (AID 1159529); note: nearly all actives have a fitted effect of over 50% in size; note: potency is the fitted concentration of half-maximal effect
In short: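 Same-well viability check after the LiveBLAzer FRET read: CellTiter-Glo added, luminescence measured after 30 min at room temperature. Reporter HEK 293T cells had been treated with compounds for 16 hr following a 5 hr preincubation.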

[10] = qHTS assay to identify small molecule antagonists of the retinoid acid receptor (RAR) signaling pathway - cell viability counter screen (AID 1159551); note: % is set by controls: 0 for no effect and ±100 for the full control effect; nearly all actives have a fitted effect of over 35% in size
In short: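 C3RL4 RARE-luciferase cells, 1,000/well, incubated overnight, then dosed with compound plus 1 uM retinol (final). After 6 hr at 37 C, viability read by CellTiter-Glo ATP luminescence following 30 min at room temperature.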

[11] = qHTS assay to identify small molecule antagonists of the retinoic acid receptor (RAR) signaling pathway (AID 1159552)
In short: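 Readout: luciferase luminescence, 30 min post-reagent at RT. Setup: C3RL4 RARE reporter cells, compounds plus retinol 1 uM final, 6 hr incubation at 37 C and 5% CO2.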

[12] = qHTS assay to identify small molecule agonists of the retinoic acid receptor (RAR) signaling pathway (AID 1159553); note: % is set by controls: 0 for no effect and ±100 for the full control effect
In short: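 C3RL4 RARE-luciferase cells were seeded at 1,000/well and grown overnight at 37 C, then exposed to compounds for 6 hr at 37 C, 5% CO2. Luciferase reagent was added and luminescence was read after 30 min at room temperature.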

[13] = qHTS assay to identify small molecule antagonists of the vitamin D receptor (VDR) signaling pathway - cell viability counter screen (AID 743225)
In short: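 Luminescent cell viability (CellTiter-Glo) in VDR-bla HEK 293T cells after 16 h compound exposure at 37C in the presence of 3 nM final 1-alpha,25-dihydroxy vitamin D3.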

[14] = qHTS assay to identify small molecule agonists of the AP-1 signaling pathway (AID 1159526; calls by dose curve; note: % is set by controls: 0 for no effect and ±100 for the full control effect)
[15] = qHTS assay to identify small molecule antagonists of the estrogen related receptor (ERR) signaling pathway - cell viability counter screen (AID 1224818)
In short: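 ERR cells, 2,000 per well, compound added after 6 h and incubated 17.5 h at 37 C. Viability read by CellTiter-Fluor fluorescence after a further 30 min at 37 C.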

[16] = qHTS assay to identify small molecule antagonists of the estrogen related receptor signaling pathway with the pleiotropic PPARgamma coactivator (PGC) cell viability counter screen (AID 1224822)
In short: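 PGC/ERR cells rested 6 h, then compound-treated 17.5 h at 37 C. CellTiter-Fluor added for 30 min at 37 C, viability measured by fluorescence intensity.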

[17] = qHTS assay to identify small molecule antagonists of the retinoid-related orphan receptor gamma (ROR-gamma) signaling pathway - cell viability counter screen (AID 1159520)
In short: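 Tet-on ROR gamma CHO cells (1,000/well) were plated 4 hr, given compounds in DMSO for 2 hr at 37 C, then induced with 1 uM final doxycycline for 16 hr. Viability was read as ATP by CellTiter-Glo luminescence after 30 min.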

Sequence of Retinoic acid receptor RXR-alpha (Homo sapiens) (P19793 whole entry, looked up): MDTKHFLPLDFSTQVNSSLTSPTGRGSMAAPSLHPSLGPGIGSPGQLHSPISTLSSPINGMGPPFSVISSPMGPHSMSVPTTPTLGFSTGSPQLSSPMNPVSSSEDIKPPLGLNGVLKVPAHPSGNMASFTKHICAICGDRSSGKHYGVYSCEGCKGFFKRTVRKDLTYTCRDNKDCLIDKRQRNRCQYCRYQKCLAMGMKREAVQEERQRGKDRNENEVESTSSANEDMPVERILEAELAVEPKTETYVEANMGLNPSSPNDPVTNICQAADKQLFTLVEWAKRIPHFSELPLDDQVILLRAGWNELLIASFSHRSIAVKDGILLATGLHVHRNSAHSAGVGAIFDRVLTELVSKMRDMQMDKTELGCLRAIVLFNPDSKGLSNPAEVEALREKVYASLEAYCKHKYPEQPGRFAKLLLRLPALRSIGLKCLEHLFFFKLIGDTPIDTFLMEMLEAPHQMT

CCC(=O)O[C@@H]1C[C@H]2CC[C@]1(C)C2(C)C
inactive: outcome [1] | outcome [2] | outcome [3] | outcome [4] | outcome [5] | Potency [6] | outcome [7] | outcome [8] | Potency [9] | outcome [10] | outcome [11] | Potency [12]

Cc1cc(N)n(-c2ccccc2)n1
inactive: outcome [1] | outcome [13] | outcome [2] | outcome [3] | outcome [4] | outcome [5] | Potency [6] | outcome [7] | Potency [14] | Potency [9] | outcome [10] | outcome [11]

Sc1nc(S)nc(S)n1
inactive: outcome [1] | outcome [13] | outcome [2] | outcome [3] | outcome [4] | outcome [5] | outcome [7] | Potency [14] | outcome [10]

CC(=O)c1ccc(Cl)c(Cl)c1Cl
inactive: outcome [1] | outcome [13] | outcome [2] | outcome [3] | outcome [4] | outcome [5] | Potency [6] | outcome [7] | Potency [14] | Potency [9] | outcome [10] | outcome [11] | Potency [12]

NC(=O)c1ccccc1
inactive: outcome [1] | outcome [13] | outcome [2] | outcome [3] | outcome [4] | outcome [5] | outcome [7] | Potency [14] | Potency [9] | outcome [10] | Potency [12] | outcome [15] | outcome [16]

CC(=O)Oc1cccc2c1C(=O)c1c(OC(C)=O)cc(C(=O)O)cc1C2=O
inactive: outcome [1] | outcome [13] | outcome [2] | outcome [3] | outcome [4] | Potency [17] | Potency [6] | outcome [7] | Potency [14] | Potency [9] | outcome [10] | outcome [11] | Potency [12]

Clc1nc2ccccc2nc1Cl
inactive: outcome [13] | outcome [2] | outcome [3] | outcome [4] | outcome [5] | Potency [6] | outcome [7] | Potency [14] | Potency [9] | Potency [12]

O=C(O)CCc1nc2ccccc2[nH]1
inactive: outcome [1] | outcome [13] | outcome [2] | outcome [3] | outcome [4] | outcome [5] | Potency [6] | outcome [7] | Potency [14] | Potency [9] | outcome [10] | outcome [11] | Potency [12]

CC(O)CN (stereo not given)
inactive: outcome [1] | outcome [13] | outcome [2] | outcome [3] | outcome [4] | outcome [5] | Potency [6] | outcome [7] | Potency [14] | Potency [9] | outcome [10] | outcome [11] | Potency [12]

CC(C)Cc1nccs1
inactive: outcome [1] | outcome [13] | outcome [2] | outcome [3] | outcome [4] | outcome [5] | Potency [6] | outcome [7] | Potency [14] | Potency [9] | outcome [10] | outcome [11]

CCCCCCCCS
inactive: outcome [1] | outcome [13] | outcome [2] | outcome [3] | outcome [4] | outcome [5] | Potency [6] | outcome [7] | Potency [14] | Potency [9] | outcome [10] | outcome [11] | Potency [12]

O=C(O)c1cccc(C(=O)O)c1C(=O)O
active: Potency [9] 24.8 µM
inactive: outcome [1] | outcome [13] | outcome [2] | outcome [3] | outcome [4] | outcome [5] | Potency [6] | outcome [7] | Potency [14] | outcome [10] | outcome [11] | Potency [12]

CC(CC(C#N)(c1ccccc1)C(C)C)N(C)C (stereo not given)
inactive: outcome [1] | outcome [13] | outcome [2] | outcome [3] | outcome [4] | outcome [5] | Potency [6] | outcome [8] | outcome [10] | outcome [11] | Potency [12]

O=C1c2ccccc2C(=O)c2c1ccc(O)c2O
inactive: outcome [1] | outcome [13] | outcome [2] | outcome [3] | outcome [4] | outcome [5] | outcome [7] | Potency [14] | outcome [10] | outcome [11] | Potency [12]

C=C[Si]1(C)O[Si](C)(C=C)O[Si](C)(C=C)O[Si](C)(C=C)O1 (stereo not given)
inactive: outcome [13] | outcome [2] | outcome [3] | outcome [4] | outcome [5] | Potency [6] | outcome [7] | Potency [14] | outcome [10] | outcome [11]

Cc1ccc2ccccc2c1[N+](=O)[O-]
inactive: outcome [1] | outcome [13] | outcome [2] | outcome [3] | outcome [4] | outcome [5] | Potency [6] | outcome [7] | Potency [14] | Potency [9] | outcome [10] | outcome [11] | Potency [12]

CCCCCCCCC(=O)OCC(C)OC(=O)CCCCCCCC (stereo not given)
inactive: outcome [1] | outcome [13] | outcome [2] | outcome [3] | outcome [4] | outcome [5] | outcome [7] | Potency [14] | Potency [9] | outcome [10] | outcome [11] | Potency [12]

CC(C)(C)NCC(O)COc1ccc(NC(=O)NC2CCCCC2)cc1 (stereo not given)
inactive: outcome [1] | outcome [13] | outcome [2] | outcome [3] | outcome [4] | outcome [5] | outcome [7] | Potency [14] | outcome [10] | outcome [11]

CC1=CC(=C(c2ccc(N)cc2)c2ccc(N)cc2)C=CC1=N
inactive: activity change, negative = cytotoxicity [1] -18.2% [at 5.95 µM] | activation [2] 0.0131% [at 6.95 µM] | activity, negative = cytotoxic [3] 11% [at 6.95 µM] | activation [4] -5.36% [at 6.95 µM] | activity change, negative = cytotoxicity [5] -9.14% [at 6.95 µM] | activity change, negative = inhibition [6] -15.2% [at 8.39 µM] | viability change, negative = cytotoxic [7] 23.5% [at 6.97 µM] | activation [14] -9.58% [at 6.97 µM] | activity, negative = inhibition [11] -2.67% [at 8.39 µM] | activation [12] -1.68% [at 8.36 µM]

CCCCCCCCCCCCN1CCOCC1
inactive: outcome [1] | outcome [13] | outcome [2] | outcome [3] | outcome [4] | outcome [5] | Potency [17] | Potency [14] | Potency [9] | outcome [10]

CC1(C)[C@@H]2CC[C@]3(C2)[C@@H]1C(=O)CCC3(C)C
inactive: outcome [1] | outcome [13] | outcome [2] | outcome [3] | outcome [4] | outcome [5] | outcome [7] | outcome [8] | Potency [9] | outcome [10] | outcome [11] | Potency [12]
